Source: PubChem (National Center for Advancing Translational Sciences (NCATS))
Only some compounds are listed: those with a hit (about 11% of all), similar ones and a draw of the others.
ALDH1A1 inh: inhibitors of human aldehyde dehydrogenase 1A1. P00352. Purified ALDH1A1, NADH fluorescence, propionaldehyde substrate. Potency, µM (highest dose often 75.3 µM), for the others: at the highest dose activity, negative = inhibition, most hits filed as inhibitors. 220,000 compounds, 7.3% hits. AID 1030;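 note: potency is the fitted concentration of half-maximal effect; plate controls were no enzyme wells and a reference inhibitor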
HPGD block: HPGD (human) dehydrogenase inhibition; AID 894; 150,000 compounds, 4.3% hits; P15428; purified HPGD, NADH fluorescence kinetic, PGE2 substrate; Potency, µM, for inactives: top-dose activity change, negative = inhibition, most hits filed as inhibitors; note: potency is the fitted concentration of half-maximal effect
Target sequence (P15428 whole entry, looked up): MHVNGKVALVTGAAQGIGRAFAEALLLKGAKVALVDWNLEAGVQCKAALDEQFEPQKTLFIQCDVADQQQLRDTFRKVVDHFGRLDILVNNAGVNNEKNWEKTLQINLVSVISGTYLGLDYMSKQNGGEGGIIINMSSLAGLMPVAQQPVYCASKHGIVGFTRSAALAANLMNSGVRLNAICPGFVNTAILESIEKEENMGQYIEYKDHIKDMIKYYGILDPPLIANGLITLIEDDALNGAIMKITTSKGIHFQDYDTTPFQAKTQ
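NADH formation kinetics: reaction with 30 uM PGE2 and 1 mM NAD+ (final), 20 nM enzyme, Tris-HCl pH 8 with Tween 20, after 15 min compound preincubation at room temperature. Fluorescence change, last versus first of five reads.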
PNC assembly inh: blocks assembly of the perinucleolar compartment; activity change (PNC), negative = inhibition, % at 10 µM; 140,000 compounds, 3.1% hits; PC3M PTB-GFP, PNC prevalence imaging, 16 h; active compounds read low;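 active = readout at or below -70, meaning at least 70% loss of cells showing the perinucleolar compartment, a nuclear body marking cancer cells; inconclusive = readout between -30 and a set limit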;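 note: plate controls were DMSO wells for no effect and camptothecin positive control wells for full effect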
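PC3M cells stably expressing PTB-GFP, 750–1000 cells/well, treated 16 h at 37 °C with compound (23 nl of library stock), in duplicate. After paraformaldehyde fixation and Hoechst stain, imaged at 20x; PNC prevalence scored by image analysis.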
Starred values were filed as active, the others as inactive; ? = inconclusive; · = no result shown; [ ] = dose if it differs, or a comment. Unless noted, calls come from the whole dose curve; as a rule, active = well fitted inhibition curve with a large enough effect (not every such curve was filed as active); inconclusive = small, poorly fitted or top-dose-only effect, or another doubt; inactive = no such curve, though single readings can be large or run the other way. Unless noted, % is set by controls: 0 for no effect and ±100 for the full control effect.

SMILES | ALDH1A1 inh | HPGD block | PNC assembly inh
Cc1ccc(-c2nc3ccccc3c(C(=O)NCc3cccs3)c2C)cc1 | 23.8µM* | -26.6% | -8.7
O=C(N/N=C/c1cccnc1)C1CC1(c1ccccc1)c1ccccc1 (stereo unspecified) | -2.3% | · | ·
CCN(CC)CCNC(CC(=O)Nc1ccc(Cl)cc1Cl)C(=O)O (stereo unspecified) | 7.08µM* | 6.1% | -25.8
O=C(/C=C/NCC(=O)c1ccccc1)c1ccc(Br)cc1 | 7.94µM* | -26.9% | -97.1*
CN(C)S(=O)(=O)c1ccc2c(c1)nc(CCC(=O)Nc1ccc3c(c1)OCO3)n2C | 5.01µM* | -15.6% | 29.2
Cc1nnc(NC(=O)CSc2ccc(-c3ccco3)nn2)s1 | 7.08µM* | · | ·
COc1ccc(S(=O)(=O)NCCSc2ccccc2)cc1OC | ? | 6.1% | -11.2
COC(=O)c1nnn(CC(=O)NC(=O)Nc2cccc(C)c2C)c1C(=O)OC | 4.0% | -7.3% | -113.4*
Cc1ccc(-c2nnn(CC(=O)N(c3ccc4c(c3)OCCO4)C(C(=O)NCC3CCCO3)c3ccc(F)cc3)n2)o1 (stereo unspecified) | 12.3% | · | ·
COc1ccc(OCCNC(=O)c2ccccc2OCC(=O)N2CCCCC2)cc1 | 3.55µM* | -13.9% | ?
Cc1cc(C)c(C)c(S(=O)(=O)N2C(=S)NC(=O)C2C(C)C)c1C (stereo unspecified) | ? | ? | 10.0
CCC(=O)Nc1cccc(-c2cnc3ccccc3n2)c1 | 1.7% | -2.2% | -0.2
CCCc1cc(C(N)=O)c(NC(C)=O)s1 | ? | -3.1% | -16.6
CCCC(C)NNC(=O)c1cc2ccccc2[nH]1 (stereo unspecified) | 12.9% | 12.6µM* | 26.7
Cn1cccc1CC(=O)NNC(=S)NC(=O)c1ccccc1Br | -5.5% | · | ·
CN(c1ccc(C(=O)NCC2CCCO2)cc1)S(=O)(=O)c1ccccc1 (stereo unspecified) | 15.3% | 14.1µM* | 41.3
CC(C)N1CCc2c(sc(NC(=O)c3ccc(S(=O)(=O)N4CCOCC4)cc3)c2C#N)C1 | 10µM* | -13.5% | -9.9
O=C(NCCN1CCOCC1)c1ccc(-n2c(=O)c(=O)[nH]c3ccccc32)cc1 | 3.5% | -14.6% | ·
CC1(c2ccc(Cl)cc2)NC(=O)N(CC(=O)N2CCCC2)C1=O (stereo unspecified) | 0.6% | -10.7% | 11.8
O=C(CCCC(=O)N(CC(=O)NC1CCCC1)Cc1ccc2c(c1)OCO2)Nc1ccccn1 | -1.8% | -3.3% | ?
Cc1ccc(/C(C#N)=C\c2ccc(N3CCOCC3)o2)cc1 | 10µM* | ? | -25.9
N#CC1=C(S)N(c2ccccc2)C(c2ccc(-c3cccc(Cl)c3)o2)NC1=O (stereo unspecified) | ? | 31.6µM* | ?
O=C(NCCN1CCOCC1)c1ccc2c(c1)N(Cc1ccccc1)C(=O)CS2 | -2.2% | -1.4% | 22.5
O=C1NCCCN1Cc1ccc(F)cc1Cl | 4.47µM* | -20.3% | 22.2
COc1ccccc1NC(=S)NC1CCCCCC1 | -7.2% | · | -21.7
SMILES | ALDH1A1 inh | HPGD block | PNC assembly inh
Cc1cc(C(F)(F)F)nc(SCC(=O)NC2CC3CCC2C3)n1 (stereo unspecified) | -3.7% | 20µM* | 9.0
COc1ccc(C2NC(=O)NC(C)=C2C(=O)Nc2cccc(C)c2C)cc1 (stereo unspecified) | 2.82µM* | 4.0% | -17.2
Cc1ccc(C(=O)NCC(=O)N/N=C/c2cccs2)cc1C | 2.0% | · | ·
COCCn1nnnc1C(c1cc2cc(C)ccc2[nH]c1=O)N1CCc2ccccc21 (stereo unspecified) | 3.16µM* | -22.4% | 10.6
COc1ccc(OC)c(NC(=O)CNC(=O)c2cccs2)c1 | 6.7% | -5.8% | 30.6
CCS(=O)(=O)N1CCN(C(=O)c2ccc(-c3ccccc3)cc2)CC1 | -9.3% | -9.0% | -25.0
CCn1c(=O)c(C(=O)NCCNCCO)c(O)c2ccccc21 | -0.8% | -6.8% | 31.8
C=CCn1c(SCC(=O)NC2CCCCC2)nc2ccccc2c1=O | -3.9% | · | ·
Cn1c(SCc2cccc(C(F)(F)F)c2)nnc1-c1ccco1 | 11.5% | -12.4% | 12.9
CCn1c(Cc2cccn2C)nnc1SCC(=O)c1ccc(C)cc1 | 10µM* | ? | 1.6
O=C1CSC(c2ccco2)N1 (stereo unspecified) | -11.3% | -5.2% | -10.6
CCc1nn2cc(C(=O)c3ccccc3O)cnc2c1-c1ccc(F)cc1 | ? | 15.8µM* | 63.1
CC(C)(C)c1cc[n+](CC(=O)Nc2cc(C(F)(F)F)ccc2N2CCOCC2)cc1 | 11.9% | · | ·
NC(=O)c1ccc(NC(=O)CN2CCN(c3ccc(Cl)cc3)CC2)cc1 | 22.4µM* | · | ·
CCNC(=S)Nc1ccc2cn[nH]c2c1 | 8.0% | ? | 27.4
Nc1nc2c(C(=O)NCc3cccs3)nnn2c2cccc(Cl)c12 | -15.7%[13.5 µM] | -7.0% | ·
CC(C)N=C=NC(C)C | -0.4% | -9.9% | ·
CCOC(=O)C1CCN(C(=O)COc2ccc(Br)cc2Br)CC1 | -7.1% | · | ·
Cc1ccc(NC(=O)N/C=C/c2ccco2)cc1 | 7.94µM* | -25.6% | -8.7
Cc1cc(OCC(=O)Nc2ccc(CN3CCCCC3)cc2)ccc1Cl | -1.2% | · | ·
CCCCc1nc2c(c3c1C[C@H](C)OC3)CN(C(=O)Cc1cccc(OC)c1)CC2 | 7.4%[13.5 µM] | -6.5% | ·
COc1cccc(CN(C)CC(=O)Nc2ccccc2N2CCOCC2)c1OC | 9.5% | · | ·
N=C1C(c2nc3ccccc3s2)=C(O)CN1C1CCCCC1 | 11.1% | · | ·
COc1ccc2c(C=O)c[nH]c2c1 | 6.31µM* | -12.5% | ?
O=P(O)(O)CP(=O)(O)O | 4.4% | -6.3% | -100.0*
SMILES | ALDH1A1 inh | HPGD block | PNC assembly inh
COc1cc(O)c(C(=O)O)c(O)c1 | -1.0% | -9.3% | ·
CCC(=O)N1CCc2cc(S(=O)(=O)NC(CC(C)C)C(=O)N3CCc4ccccc43)ccc21 (stereo unspecified) | 6.8% | -5.2% | ?
NNC(=O)c1ccc(Cn2cc(Cl)cn2)o1 | -6.8% | · | ·
O=C(c1cccc(C(F)(F)F)c1)c1c[nH]c(C(=O)NCCCN2CCOCC2)c1 | 3.9% | · | ·
CC(=O)NC(Cc1c[nH]c2ccccc12)C(=O)OCC(=O)N1CCCCCC1 (stereo unspecified) | -2.2% | · | ·
O=C(NC(=S)Nc1ncccn1)c1ccccc1Cl | -2.0% | 5.0% | ?
CC1COc2ccccc2N1S(=O)(=O)c1ccc(Cl)cc1 (stereo unspecified) | -3.8% | · | ·
O=c1[nH]c2cc3c(cc2cc1C(c1nnnn1Cc1ccccc1)N1CCCCCC1)OCCO3 (stereo unspecified) | ? | -19.6% | 1.6
Cc1cc(C(=O)CN2CCCC2)c(C)n1-c1ccc(Cl)cc1 | -2.4% | · | ·
Cn1c(=O)n(C)c2cc(/C=N/NC(N)=S)ccc21 | 1.4% | · | ·
NCCC[C@@H](CC(=O)N[C@@H]1CCCC[C@H]1C(=O)N[C@H](CC(=O)N[C@@H](CCC(=O)O)CC(=O)O)Cc1ccccc1)NC(=O)C[C@H](Cc1ccccc1)NC(=O)[C@@H]1CNCC[C@H]1N | -9.8% | -9.4% | ·
CCN1CCCc2cc(CN(CCN3CCOCC3)C(=S)Nc3ccc(OC)c(OC)c3)ccc21 | 3.16µM* | · | ·
O=c1[nH]c2cc3c(cc2cc1C(c1nnnn1C1CCCC1)N1CCCc2ccccc21)OCCO3 (stereo unspecified) | -2.2% | -15.2% | 37.7
COCCNc1nnc(SC(C)C(=O)Nc2ccc(-c3nc4ccc(C)cc4s3)cc2)s1 (stereo unspecified) | ? | · | 6.6
CC(=O)O[C@H]1CC[C@@]2(C)[C@@H](CC[C@H]3[C@H]2CC(=O)[C@@]2(C)[C@@H]3C[C@H]3CC(C)=CC(=O)[C@H]32)C1 | ? | -0.9% | ·
O=C(Nc1ccccc1C(=O)N1CCCC1)c1cccc(S(=O)(=O)N2CCCCC2)c1 | 6.8% | -3.8% | 32.4
OCc1ccccc1 | 8.3% | -3.5% | ·
COc1cccc(C(=O)Nc2ccc(NC(=O)C(C)(C)C)cn2)c1 | 18.4% | -4.6% | -83.9*
COC(=O)NC(NC(=S)Nc1ccc([N+](=O)[O-])cc1)C(Cl)(Cl)Cl (stereo unspecified) | 20µM* | 31.6µM* | -4.0
CC(=O)Nc1ccc(C(=O)Nc2cc(C(F)(F)F)ccc2-n2cnc3ccccc32)cc1 | ? | 14.1µM* | 18.0
O=C(COC(=O)CCSc1ccc(Cl)cc1)NCc1ccccc1Cl | -14.5% | -17.5% | -9.7
